# RAD54 branch – inhibitors of human RAD54 branch migration. RAD54 Holliday junction branch migration, FAM/BHQ fluorescence. inhibition, % at 10.4 µM. 360,000 compounds, 0.14% hits. AID 602329;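 active means mean normalized replicate activity at least 40 and at least half of replicates scoring 40 or more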;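 further: 0% = median of neutral control wells and 100% = median of positive control wells; inhibitors cause a drop in the FAM fluorescence signal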
# MLL AF4-AF9 inh – blocks AF4 peptide binding to human AF9. inhibition, % at 10 µM. AlphaScreen, biotin-AF4 peptide binding to FLAG-AF9. 350,000 compounds, 0.47% hits. AID 651704;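 active means every replicate reaching a set inhibition limit, whatever the replicate mean, cut at about 25% in these data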;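 further: 0% = plate neutral control median and 100% = total signal loss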
# RAD52 anneal inh – RAD52 (human) annealing inhibition; recombinant RAD52 DNA annealing, FRET fluorescence; inhibition, % at 18.7 µM; 360,000 compounds, 0.46% hits;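 active means every replicate showing at least 50% inhibition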
# CASP6 VEID inh – blocks human caspase-6 cleavage activity; P55212; purified caspase-6, Z-VEID-R110 cleavage fluorescence; inhibition, % at 12.5 µM; 350,000 compounds, 0.53% hits;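 active means mean inhibition across replicates at least about 35%, with every replicate also reaching that limit, limit read from the data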;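 further: 0% = median of neutral control wells and 100% = no fluorescence left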
# N-glyco inh – blocks N-linked glycosylation in D54 reporter cells; D54 ERlucT glycosylation luciferase reporter, 24 h; percent of 100 nM tunicamycin response; 360,000 compounds, 0.23% hits; reporter increase, % at 12.5 µM; AID 588692;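 active means mean luciferase reporter signal, scaled so untreated is 0 and the glycosylation-blocking control 100, at or above a set limit in every replicate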;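 further: luciferase carries N-glycosylation sites so blocking glycosylation raises the light; 0% = median of neutral control wells and 100% = median of 100 nM tunicamycin wells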
# Starred values were filed as active, the others as inactive; i = inactive; nt = no result given; ! = not active in a repeat. The list is not random: actives were taken first. Their share in the collection is about 1.2%.
SMILES,RAD54 branch,MLL AF4-AF9 inh,RAD52 anneal inh,CASP6 VEID inh,N-glyco inh
N#CC(C#N)=C(N)/C(C#N)=C/c1cc(O)c(O)c(O)c1,-3,9,-264,41*,-11
O=C(C[C@@H]1CC[C@H]2[C@@H](COC[C@@H](O)CN2S(=O)(=O)c2ccccc2)O1)NCc1ccc(-c2ccccc2)cc1,-1,10,59*,2,nt
Cc1ccc(S(=O)(=O)/N=C2\C=C(Nc3cccc(C(=O)O)c3)C(=O)c3ccccc32)c(C)c1,-13,10,-11,100*,6
CCN1CCN(c2ncnc3c2cnn3-c2ccc(Cl)cc2)CC1,6,0,8,38*,-7
Cn1nc(-c2ccccc2)c(CO)c1Oc1cccc(C(F)(F)F)c1,nt,-2,-2,-2,0
O=C(O)c1ccc(NS(=O)(=O)/C=C/c2ccccc2)cc1O,-15,5,-20,44*,0
COc1cccc(-c2ccc3c(c2)[C@H]2[C@H](CCN2C(=O)Nc2ccccc2OC)[C@@H](CO)N3C)c1,11,5,27,-1,nt
COc1cc(/C=C2\S/C(=N/S(=O)(=O)c3ccc(C)cc3)NC2=O)c([N+](=O)[O-])cc1OC,3,nt,nt,nt,1
O=C(C[C@H]1CC[C@H]2NC[C@H](O)COC[C@@H]2O1)NCCN1CCCC1,nt,2,-20,-1,nt
OCC1OC(n2cnc3c(SCc4ccccc4)ncnc32)C(O)C1O (centres undefined),nt,4,4,-1,113*
O=C(Nc1ccc(N2CCCCCC2)cc1)c1ccccc1Cl,3,22,-6,-4,7
N#Cc1ccccc1Sc1ccccc1C(=O)NCC(c1ccco1)N1CCCC1 (centres undefined),nt,27*,-227,-5,-2
COc1cc(CN2CC3(CN(C(=O)c4ccc5c(c4)OCO5)C3)c3c(n(C)c4cc(OC)ccc34)[C@H]2CO)cc(OC)c1,nt,-5,nt,nt,nt
CCc1ccc(S(=O)(=O)Nc2cc(SCC(=O)O)c(O)c3ccccc23)cc1,nt,-2,-20,67*,7
COc1ccccc1CCC(=O)Nc1ccc2c(c1)c(=O)n(C)n2-c1cccs1,4,-1,-11,3,34*
COc1cccc(C(NC(C)=O)c2ccc3cccnc3c2O)c1 (centres undefined),-1,26*,-9,2,-7
COc1ccccc1NC(=O)C(C)OC(=O)CCC1CCCCC1 (centres undefined),-1,-2,-4,53*,1
O=C(NC1CC1)c1c(O)c2ccccc2[nH]c1=O,-12,-5,-13,45*,3
Cc1ccc(-c2cc(NC(=O)CCl)n(-c3ccccc3)n2)cc1,11,nt,nt,nt,21
Cc1ccc(S(=O)(=O)Nc2ccc3c(c2)CC(=O)N([C@H](C)CO)C[C@H](C)[C@H](CN(C)Cc2ccc(Oc4ccccc4)cc2)O3)cc1,-8,-11,-8,2,nt
COc1ccc(COc2ccc3c(C)cc(=O)oc3c2)cc1,11,-11,-6,0,-3
C[C@@H]1CN([C@@H](C)CO)C(=O)c2cc(NC(=O)Nc3ccccc3)ccc2O[C@@H](C)CCCCO[C@@H]1CN(C)S(=O)(=O)c1ccc(F)cc1,-8,nt,nt,nt,nt
CC1CCCC(NC(=O)COC(=O)c2ccccc2[N+](=O)[O-])C1C (centres undefined),nt,3,0,0,2
Cc1ccc(S(=O)(=O)N2[C@@H]3CNC[C@H]2C3c2ccc(-c3cccc(C)c3)cc2)cc1 (some centres undefined),nt,4,51*!,-1,nt
CN(C)CCCN(C(=O)c1cc(Cl)sc1Cl)c1nc2cc3c(cc2s1)OCO3,26,28*,37,-18,-3
CO[C@H]1O[C@H](CO)[C@@H](OC(=O)Nc2cccc(F)c2)[C@H](OC(=O)Nc2ccc3c(c2)OCO3)[C@H]1OC(=O)Nc1ccc2c(c1)OCO2,-4,8,24,1,nt
COc1ccc(CN(C)C[C@H]2Oc3ccc(NS(=O)(=O)c4ccc(F)cc4)cc3CC(=O)N([C@@H](C)CO)C[C@@H]2C)cc1,10,3,12,-2,nt
Cc1cc(C)cc(-n2cccc2/C=C2/C(=N)N3C(=NC2=O)SN=C3S(C)(=O)=O)c1,nt,2,-65,37*,4
COc1cccc(CN2CC3(CN(C(C)=O)C3)c3c(n(C)c4cc(OC)ccc34)[C@H]2CO)c1,nt,0,-71,8,nt

# Source: PubChem BioAssay
